Screening results (PubChem BioAssay)
Most compounds without a hit are left out; they make up all but 2.3% or so of the library.
ABHD5-PLIN5 inh – inhibitors of human ABHD5-perilipin-5 interaction; Q00G26+Q8WTS1; inhibition, % at 4 µM; 360,000 compounds, 0.78% hits; AID 602281; Split G. princeps luciferase complementation, luminescence, 4 h;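 active = inhibition above the mean inhibition across every tested compound plus 3 SD, cut at about 22% in these data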
NTR1 agonist – agonists of human neurotensin receptor NTR1; NTR1-U2OS beta-arrestin-GFP spot imaging, agonist mode; activation, % at 20 µM; 330,000 compounds, 0.17% hits;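 active = activation at or above 40% of the spot to cytoplasm intensity ratio, with at least 20 cells analyzed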
Target sequence (P30989 whole entry, looked up): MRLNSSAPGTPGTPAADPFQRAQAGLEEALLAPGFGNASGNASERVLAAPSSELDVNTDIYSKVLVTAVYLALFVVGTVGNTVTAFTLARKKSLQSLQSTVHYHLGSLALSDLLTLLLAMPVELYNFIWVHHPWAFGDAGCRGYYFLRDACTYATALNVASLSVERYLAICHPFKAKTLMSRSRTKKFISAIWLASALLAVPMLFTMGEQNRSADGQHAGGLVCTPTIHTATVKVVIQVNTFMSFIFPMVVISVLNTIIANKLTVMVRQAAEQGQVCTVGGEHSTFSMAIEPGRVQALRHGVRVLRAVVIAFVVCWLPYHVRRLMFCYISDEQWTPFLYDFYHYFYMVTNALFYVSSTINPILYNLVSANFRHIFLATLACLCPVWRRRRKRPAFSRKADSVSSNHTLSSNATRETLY
HTR2A ag – mouse HTR2A agonism via beta-arrestin recruitment | activation, % at 7.6 µM | 360,000 compounds, 0.66% hits | AID 624169 | P35363 | CHO-K1 mHTR2A beta-arrestin complementation, luminescence; percent of 30 µM serotonin response;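 active = activation above a run cutoff, the mean activation of all tested compounds plus 3 SD, cut at about 14% in these data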
Exocytosis inh – blocks lytic granule exocytosis; TALL-104 LAMP-1 surface exposure, flow cytometry; cells stimulated with thapsigargin and PMA; inhibition, % at 10 µM; 360,000 compounds, 0.66% hits; AID 651702;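 active = inhibition above about 55%, limit read from the data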
Beta2AR agonist – activates human beta-2 adrenergic receptor causing internalization. P07550. Am2.2-beta2AR cells, FAP receptor internalization, flow cytometry. response, % (test concentration not listed). 340,000 compounds, 0.43% hits. AID 504454;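 active = response above a set limit, near 3 SD of response in nonfluorescent compounds, cut at about 42% in these data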
ABHD5-PLIN5 conf – confirmation of human ABHD5-PLIN5 interaction inhibitors | biochemical ABHD5-PLIN5 interaction, luminescence | shares compounds with ABHD5-PLIN5 inh | inhibition, % at 4 µM | AID 651612 | 2,200 compounds, 67% hits; in the data active = inhibition above about 23%
HNF4 split-luc – counter-screen for ABHD5-PLIN5 inhibitors: HNF4 split-luciferase | 2,200 compounds, 77% hits | AID 651674 | shares compounds with ABHD5-PLIN5 inh | inhibition, % at 4 µM | HNF4 dimerization, luminescence, biochemical;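 active = mean inhibition across replicate wells exceeding the computed hit threshold, cut at about 13% in these data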;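 note: light from luciferase halves that rejoin when HNF4 fusion proteins dimerize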
Numbers stand for hits; i = inactive; nt = no result given.

SMILES | ABHD5-PLIN5 inh | NTR1 agonist | HTR2A ag | Exocytosis inh | Beta2AR agonist | ABHD5-PLIN5 conf | HNF4 split-luc
COC(=O)c1ccc(/C=C/C(=O)c2ccc(OC)c(OC)c2)cc1 | 32.9 | i | i | i | i | 65.6 | 60.7
Cc1cc(Cl)ccc1OCC(O)CNCCc1ccc(S(N)(=O)=O)cc1 (stereo not drawn) | i | i | i | i | i | nt | nt
CCn1c2ccccc2c2nc3ccccc3nc21 | i | i | i | i | i | nt | nt
COc1ccc2oc(C(=O)N3CCN(c4ncccn4)CC3)c(C)c2c1 | i | i | i | i | i | nt | nt
COc1cc(/C=C/C(=O)c2ccc(C)cc2)ccc1OCC#N | 45.0 | i | i | i | i | 72.4 | 54.3
Cc1ccc(S(=O)(=O)NC(Cc2ccccc2)C(=O)O)cc1C (stereo not drawn) | i | i | i | i | i | nt | nt
CCOC(=O)N1CCC(N(CCOC)C(=O)Nc2ccc(CC)cc2)CC1 | i | i | i | i | i | nt | nt
Cc1ccc(C(C)C)c(OCc2nn(CC(=O)c3ccc(OC(F)F)cc3)c3[n+]2CCCCC3)c1 | i | i | i | i | i | nt | nt
C#CCOCCOCCOCCNc1nc(N2CCN(C(=O)CCCCCCCCCCNC(=O)[C@H](CCCCN)n3cc(C)nn3)CC2)nc(N2CCN(C(=O)CCCCCCCCCCNC(=O)[C@H](CCCCN)n3cc(CCCC(=O)O)nn3)CC2)n1 | i | i | i | i | i | nt | nt
C=CCN(CC=C)S(=O)(=O)c1ccc2nc(NC(=O)C3CCCO3)sc2c1 (stereo not drawn) | i | i | i | i | i | nt | nt
COc1ccccc1CNC(=O)c1cccc(S(=O)(=O)N(C)c2ccccc2)c1 | i | i | i | i | i | nt | nt
O=C(COc1ccc(S(=O)(=O)N2CCCCC2)cc1)NCc1cccnc1 | i | i | i | i | i | nt | nt
OC1CC2CCC(C1)N2CCCN1c2ccccc2Sc2ccc(Cl)cc21 (stereo not drawn) | 27.1 | nt | i | i | i | i | 16.1
O=C(c1ccc2nc[nH]c2c1)N1CCN(c2ncc(C(F)(F)F)cc2Cl)CC1 | i | i | i | i | i | nt | nt
Cc1ccc(C(=O)/C=C/c2ccc3ncccc3c2)cc1 | 38 | i | i | i | i | 78 | 78
O=C(/C=C/c1cccc([N+](=O)[O-])c1)c1ccc([N+](=O)[O-])o1 | 72 | nt | i | i | 67 | 105 | 111
CC[C@@H](C)[C@@H]1CN([C@@H](CN2CCC[C@H]2CN2C(N)=NC[C@@H]2Cc2ccccc2)C(C)C)C(=N)N1CCCC1CCCC1 | 28 | i | i | i | i | i | i
Cc1ccc(N/C=C(\C2OC(=O)c3ccccc32)[N+](=O)[O-])c(C)c1 (stereo not drawn) | 54 | i | i | i | i | i | 34
Cc1ccc(-n2c(=O)cc(N3CCN(C(=O)c4ccco4)CC3)[nH]c2=O)cc1 | 37 | i | i | i | i | i | i
C[C@@H](c1ccccc1)N1C[C@H](COCc2ccccc2)Oc2cc(N3CC[C@@H](N(C)C)C3)ccc2S1(=O)=O | i | nt | i | i | nt | nt | nt
COc1ccc(NC(=O)C(c2ccnc3ccccc23)n2c(=O)c(-c3ccco3)nc3ccccc32)cc1 (stereo not drawn) | 36 | nt | i | i | nt | 25 | i
CN1CCN(C2=Cc3ccc(Cl)cc3Sc3ccc(F)cc32)CC1 | 29 | i | i | i | i | i | i
CCOc1ccc(OCC)c(NC(=O)c2nnn(CC(=O)Nc3cc(C)cc(C)c3)c2N)c1 | i | i | i | i | i | nt | nt
O=C(c1[nH]c(C(F)(F)F)nc1-c1ccccc1)N1CCN(c2ncc(C(F)(F)F)cc2Cl)CC1 | i | nt | i | i | nt | nt | nt
CCCCCCCCCCOC(=O)Cn1c(COc2ccc(Cl)cc2)[n+](C)c2ccccc21 | i | i | i | i | i | nt | nt
SMILES | ABHD5-PLIN5 inh | NTR1 agonist | HTR2A ag | Exocytosis inh | Beta2AR agonist | ABHD5-PLIN5 conf | HNF4 split-luc
O=C(COC(=O)CNC(=O)c1ccccc1)NCCNC(=O)COC(=O)CNC(=O)c1ccccc1 | i | i | i | i | i | nt | nt
Cc1ccc(-c2cc(C(=O)N/N=C/C(Br)=C/c3ccccc3)n[nH]2)o1 | 27 | i | i | i | i | i | 39
O=C(CSc1nnc(-c2cccs2)n1C1CC1)NC1CCS(=O)(=O)C1 (stereo not drawn) | i | i | i | i | i | nt | nt
O=C(NC1CCCCC1)C1c2ccccc2OCC(=O)N1CCc1ccccc1 (stereo not drawn) | i | nt | i | i | nt | nt | nt
COc1ccc(NC(=O)C(c2ccccc2)n2c(=O)c(-c3ccco3)nc3ccccc32)cc1 (stereo not drawn) | 23 | nt | i | i | nt | 33 | i
Cc1nnc(SCc2cccc([N+](=O)[O-])c2)[nH]c1=O | i | i | i | i | i | nt | nt
COc1ccc(OC)c(C(c2c(O)nc(SC)[nH]c2=O)c2c(O)nc(SC)[nH]c2=O)c1 | 26.0 | i | i | i | i | 51.5 | 48.6
CCSc1ncc(CO)c(N)n1 | i | i | i | i | i | nt | nt
Cc1cccc(NC(=O)CSc2nnc(-c3cnccn3)n2Cc2ccco2)c1 | 68 | i | i | i | i | i | i
CN(Cc1ccccc1)C(=O)CC(c1ccccc1)c1cc(Cl)ccc1O (stereo not drawn) | i | i | i | i | i | nt | nt
CCOc1ccc2[nH]c(=O)c(CN(Cc3ccco3)C(CC)c3nnnn3Cc3ccccc3)cc2c1 (stereo not drawn) | 24.0 | i | i | i | i | i | 21.3
Nc1c(C(=O)NCc2ccco2)c2nc3ccccc3nc2n1CCc1ccccc1 | i | nt | i | i | i | nt | nt
O=C(CNc1c(Br)cc(Br)cc1Br)NN=C1CCCCC1 | nt | i | nt | nt | nt | nt | nt
CCOC(=O)c1cc2c(=O)n3ccccc3nc2n(C(C)C)c1=NC(=O)c1ccco1 | 41 | i | i | i | i | i | 24
CC1(C)C2CCC(CN=C(N)CSS(=O)(=O)O)C1C2 (stereo not drawn) | 61 | nt | i | i | nt | 78 | 52
O=C1OC(/C(=C\Nc2ccc(F)cc2F)[N+](=O)[O-])c2ccccc21 (stereo not drawn) | 54 | i | i | i | i | 25 | 61
CCOC(=O)C1CCN(S(=O)(=O)c2c(C)[nH]c(C)c2C(=O)N2CCCCC2)CC1 | i | i | i | i | i | nt | nt
CCOC(=O)C1=C[C@@H](c2ccccc2)N(S(=O)(=O)c2ccc(C)cc2)[C@H]1c1cccc(Cl)c1 | i | nt | i | i | nt | nt | nt
O=C1CC(c2ccco2)Cc2nc(N3CCc4ccccc4C3)ncc21 (stereo not drawn) | 27.5 | i | i | i | i | i | 23.2
COc1ccccc1NC(=O)Nc1nc(C(N)Cc2ccc(C(F)(F)F)cc2)cs1 (stereo not drawn) | i | nt | i | i | nt | nt | nt
COc1cc(N2C(=O)C=CC2=O)ccc1N1C(=O)C=CC1=O | 52 | nt | i | 82 | i | 75 | 111
N#C/C(=C/c1ccc(N2CCCCCC2)o1)c1ccc(Cl)cc1 | 78 | i | i | 84 | i | 82 | 111
O=C(C=Cc1ccccc1)c1cccs1 | 59 | nt | i | i | i | 71 | 64
O=[N+]([O-])/C=C/c1cn(Cc2ccc(F)cc2)c2ccccc12 | 57 | i | i | i | i | 92 | 68
CSCCC(NS(=O)(=O)c1ccc2ccccc2c1)C(=O)OCC(=O)c1ccc(C(C)C)cc1 (stereo not drawn) | i | nt | i | i | i | nt | nt
COc1ccccc1OCc1nnc(SCC(=O)NCc2ccco2)n1Cc1ccco1 | 31 | i | i | i | i | 48 | 34
CC(=O)/C=C/c1ccc2ccccc2n1 | 85 | i | i | i | i | 84 | 91
